Measurements from PubChem BioAssay AID1259415 (National Center for Advancing Translational Sciences (NCATS), 2018).
Out of some 410,000 compounds screened, about 18,000 (4.4%) were called active. Another 7% or so got no clear call; they are omitted. The sample holds actives, similar compounds and a random draw of the others, so the mix is not that of the screen. Values without a mark were called inactive. Cut-off read from the data, not from the text of the source: active = activity change below about -60%; inconclusive = no clear call, values can overlap the other calls; inactive = above about -39%.

experiment: qHTS Assay for inhibitors of the human cytomegalovirus (HCMV); conditions: HFF cells, HCMV-luciferase reporter, 72 h; at 57.5 µM; active compounds read low
Summary of the method: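 After 16 h attachment at 37C, HFF cells received test compound and HCMV-luciferase (1 PFU/cell); reporter luminescence read 72 h later, data normalized against buffer-only and known inhibitor Salinomycin.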
% is set by controls: 0 for no effect and ±100 for the full control effect.

| Structure (SMILES) | activity change, negative = inhibition |
| --- | --- |
| CCc1nc2onc(C)c2c(=O)n1CC(=O)O | 9.29% |
| COc1ccc(-c2noc(CCC(=O)N(C)c3ccccc3C)n2)cc1 | -35.9% |
| CCCCOc1ccc(C(=O)Nc2cccc(-c3nc4ccccc4o3)c2C)cc1 | -17.8% |
| CCCOC(=O)c1c(NC(=O)c2cc3nc(-c4ccc(OC)cc4)cc(C(F)(F)F)n3n2)sc2c1CCCC2 | -2.77% |
| O=C(NNC(=O)c1ccccc1O)c1ccccc1O | -97% (active) |
| CC(CCCc1ccccc1)NC(=O)c1nn(-c2ccc(Cl)cc2)nc1CO (centres undefined) | -5.56% |
| Cc1ccccc1NC(=O)Cn1c(=O)n(Cc2ccco2)c(=O)c2ccc(C(=O)NC3CCCC3)cc21 | 36.1% |
| O=C(Nc1ccn(Cc2ccccc2)n1)c1n[nH]c([N+](=O)[O-])c1Cl | -0.724% |
| O=C1CCCN1CCCNC(=S)Nc1ccc(F)c(Cl)c1 | -22.1% |
| CC(C)CCN(C(=O)c1csnn1)C(C(=O)NC1CCCC1)c1ccccc1 (centres undefined) | 19.1% |
| CN(c1ccccc1)S(=O)(=O)c1cccc(C(=O)NNC(=O)c2ccncc2)c1 | -31.6% |
| CC(C)[C@@H](C(=O)OCC(=O)c1ccc2c(c1)NC(=O)CO2)N1C(=O)c2ccccc2C1=O | 43.1% |
| O=C(CN1CCSCC1)N/N=C/c1ccc(F)cc1F | -10.6% |
| O=Nc1c(O)cc(O)c2ccccc12 | 13.3% |
| Cc1cc(C)n(-c2nc(SCC(=O)N3CCCC3)c3c4c(sc3n2)CCCC4)n1 | -63.6% (active) |
| COc1ccccc1CNCc1ccc(C(=O)O)s1 | -9.76% |
| COC(=O)c1ccc(C(=O)NC2CC(C)(C)Cc3c2cnn3-c2ccc(F)cc2)nc1 (centres undefined) | 29.8% |
| CCCNC(=O)C1CCC(Cn2c(=O)c3sccc3n(Cc3ccccc3F)c2=O)CC1 (centres undefined) | 1.25% |
| COc1cccc(NC(=O)CSC2=Nc3ccccc3C3=NC(CC(=O)NC4CCCCC4)C(=O)N23)c1 (centres undefined) | 14% |
| Cc1cc(C)nc(-n2ncc3c2CC(c2ccc(C(C)C)cc2)CC3=O)n1 (centres undefined) | -22.8% |
| COc1ccccc1CNC(=O)c1ccc(NC(=O)N2CC(C)Sc3ccccc32)cc1 (centres undefined) | -6.59% |
| CCN(CC)C(=O)CSc1nc2cc3c(cc2c(=O)n1CCCC(=O)NCc1ccc2c(c1)OCO2)OCO3 | -89.8% (active) |

| Structure (SMILES) | activity change, negative = inhibition |
| --- | --- |
| O=C(CN(c1ccc2c(c1)OCCO2)S(=O)(=O)c1ccccc1)Nc1ccc2c(c1)OCO2 | -86.6% (active) |
| CC1=C(C(N)=O)C(c2ccc3c(c2)OCO3)n2nc(-c3cccc(C)c3)nc2N1 (centres undefined) | 78% |
| CCOc1cccc2c1N[C@@H](c1ccc(C(=O)O)cc1)[C@H]1CC=C[C@@H]21 | -5.85% |
| NC1=CC(=O)C(=O)c2cccnc21 | -78.2% (active) |
| O=C(CC(c1cccs1)N1Cc2ccccc2C1=O)Nc1ccc(F)c(F)c1 (centres undefined) | -28.8% |
| Cc1nc(N2CCOCC2)sc1C(=O)NN | 0% |
| Cc1c(Cl)cccc1NC(=O)C1CCCN(c2ncnc3onc(C)c23)C1 (centres undefined) | 4.4% |
| O=C(O)CC(SCC(=O)Nc1ccc(Br)cc1)C(=O)O (centres undefined) | -19% |
| CCOc1cccc2cc(-c3cn4c(n3)sc3cc(C)ccc34)c(=O)oc12 | 0.706% |
| O=C(C1CCCN(S(=O)(=O)c2cccc3nonc23)C1)N1CCN(c2ccccc2F)CC1 (centres undefined) | 6.66% |
| Cc1ccc2cc(CCNC(=O)c3c(-c4ccccc4Cl)noc3C)c(=O)[nH]c2c1 | -94.6% (active) |
| Cc1ccc(CCC(=O)Nc2ncc(Cc3cc(Cl)ccc3Cl)s2)o1 | -89.7% (active) |
| Cc1c(CNC(C)c2ccccc2)c(C(=O)O)c(C)n1Cc1c(F)cccc1Cl (centres undefined) | -11% |
| O=C(Nc1ccc(CSc2ccccc2)cc1)c1ccc(CN2CCOCC2)cc1 | -79.7% (active) |
| COc1cc(CNCCSc2nnnn2C)ccc1OCc1ccc(Cl)cc1Cl | -13.2% |
| CCCCCNC(=O)c1cccnc1SCC(=O)Nc1ccccc1OC | -9.93% |
| CCN1CCC(O)(/C=C/c2ccc(C)cc2)C(C(=O)/C=C/c2ccc(C)cc2)C1 (centres undefined) | -101% (active) |
| CCOC(=O)C1(Cc2cccc(OC)c2)CCN(C(C)CC(C)(C)O)CC1 (centres undefined) | 14% |
| CC(C)c1nnc(NC(=O)COC(=O)/C=C/c2ccc([N+](=O)[O-])cc2)s1 | 28.8% |
| O=C(COC(=O)CNC(=O)C1CCCCC1)NCc1ccccc1 | 69.4% |
| OCc1cnc(SCc2ccc(F)cc2)n1Cc1ccc(F)cc1 | -26.3% |
| O=C(NCc1ccco1)c1cccc(-c2ccc3nncn3c2)c1 | 15.7% |
